According to the supplement of paper PMC8728848:
Many of the other results were omitted from the sample, so the strongest signals are more common in it than they were.

Experiments:
Assay in all cases: glycan array binding signal (z-score within array); higher = stronger binding
Details in all cases: glycan notation: IUPAC condensed, linker removed
[1] = biological target: Fuc(a1-2)Gal
Procedure, shortened: (§1)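 Arrays were curated from the Consortium for Functional Glycomics database, 3228 in total, and kept only where the protein sequence was available. Binding is expressed as a within-array Z-score. This score was averaged across arrays of the same protein sequence at different concentrations or buffers and across linkers, and negative values can be read as non-binding.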

[2] = biological target: Fuc(a1-2)Gal6S(b1-4)Glc
Procedure, shortened: as §1

[3] = biological target: Fuc(a1-3)[Gal(b1-4)]GlcNAc(b1-2)Man(a1-6)[Gal(b1-4)GlcNAc(b1-2)Man(a1-3)]Man(b1-4)GlcNAc(b1-4)GlcNAc
Procedure, shortened: as §1

[4] = biological target: Fuc(b1-3)GlcNAc
Procedure, shortened: as §1

[5] = biological target: Gal(a1-3)Gal(b1-3)GlcNAc
Procedure, shortened: as §1

[6] = biological target: Gal(a1-4)Gal(b1-4)GlcNAc
Procedure, shortened: as §1

[7] = biological target: Gal(b1-3)GlcNAc(b1-3)Gal(b1-4)GlcNAc
Procedure, shortened: as §1

[8] = biological target: Gal3S(b1-3)[Fuc(a1-4)]GlcNAc
Procedure, shortened: as §1

[9] = biological target: Gal4S(b1-4)GlcNAc
Procedure, shortened: as §1

[10] = biological target: Gal6S(b1-4)GlcNAc6S
Procedure, shortened: as §1

[11] = biological target: GalNAc(a1-3)Gal
Procedure, shortened: as §1

[12] = biological target: GalNAc(b1-3)Gal(a1-4)Gal(b1-4)GlcNAc(b1-3)Gal(b1-4)Glc
Procedure, shortened: as §1

[13] = biological target: Glc(a1-4)Glc
Procedure, shortened: as §1

[14] = biological target: GlcNAc(b1-3)[GlcNAc(b1-6)]GalNAc
Procedure, shortened: as §1

[15] = biological target: GlcNAc3Prop(b1-4)GlcNAc
Procedure, shortened: as §1

[16] = biological target: Kdn(a2-3)Gal(b1-3)GlcNAc
Procedure, shortened: as §1

[17] = biological target: Man(a1-2)Man(a1-2)Man(a1-6)[Man(a1-3)]Man
Procedure, shortened: as §1

[18] = biological target: Man(a1-3)[Man(a1-6)]Man
Procedure, shortened: as §1

[19] = biological target: Man(a1-3)[Man(a1-6)]Man(a1-6)[Man(a1-2)Man(a1-3)]Man(b1-4)GlcNAc(b1-4)GlcNAc
Procedure, shortened: as §1

[20] = biological target: Man(a1-3)[Man(a1-6)]Man(a1-6)[Man(a1-3)]Man(b1-4)GlcNAc(b1-4)GlcNAc
Procedure, shortened: as §1

[21] = biological target: Man(a1-6)Man
Procedure, shortened: as §1

[22] = biological target: Neu5Ac(a2-3)Gal(b1-3)GalNAc(b1-4)[Neu5Ac(a2-3)]Gal(b1-4)Glc
Procedure, shortened: as §1

[23] = biological target: Neu5Ac(a2-3)Gal(b1-3)GlcNAc(b1-3)Gal(b1-3)GlcNAc
Procedure, shortened: as §1

[24] = biological target: Neu5Ac(a2-3)Gal(b1-3)[Fuc(a1-4)]GlcNAc
Procedure, shortened: as §1

[25] = biological target: Neu5Ac(a2-3)Gal(b1-3)[Neu5Ac(a2-3)Gal(b1-4)]GlcNAc
Procedure, shortened: as §1

[26] = biological target: Neu5Ac(a2-3)Gal(b1-3)[Neu5Ac(a2-6)]GalNAc
Procedure, shortened: as §1

[27] = biological target: Neu5Ac(a2-3)Gal(b1-4)Glc
Procedure, shortened: as §1

[28] = biological target: Neu5Ac(a2-3)Gal(b1-4)GlcNAc(b1-2)Man(a1-3)[Neu5Ac(a2-6)Gal(b1-4)GlcNAc(b1-2)Man(a1-6)]Man(b1-4)GlcNAc(b1-4)GlcNAc
Procedure, shortened: as §1

[29] = biological target: Neu5Ac(a2-3)Gal(b1-4)GlcNAc(b1-3)Gal(b1-4)[Fuc(a1-3)]GlcNAc
Procedure, shortened: as §1

[30] = biological target: Neu5Ac(a2-3)Gal(b1-4)GlcNAc6S
Procedure, shortened: as §1

[31] = biological target: Neu5Ac(a2-3)Gal(b1-4)[Fuc(a1-3)]GlcNAc(b1-6)[Neu5Ac(a2-3)Gal(b1-3)]GalNAc
Procedure, shortened: as §1

[32] = biological target: Neu5Ac(a2-3)Gal(b1-4)[Fuc(a1-3)]GlcNAc6S
Procedure, shortened: as §1

[33] = biological target: Neu5Ac(a2-3)[GalNAc(b1-4)]Gal(b1-4)Glc
Procedure, shortened: as §1

[34] = biological target: Neu5Ac(a2-6)Gal(b1-4)GlcNAc(b1-2)Man(a1-6)Man(b1-4)GlcNAc(b1-4)GlcNAc
Procedure, shortened: as §1

[35] = biological target: Neu5Ac(a2-6)Gal(b1-4)GlcNAc(b1-2)Man(a1-6)[Man(a1-3)]Man(b1-4)GlcNAc(b1-4)GlcNAc
Procedure, shortened: as §1

[36] = biological target: Neu5Ac(a2-8)Neu5Ac(a2-3)Gal(b1-4)Glc
Procedure, shortened: as §1

[37] = biological target: Neu5Ac(a2-8)Neu5Ac(a2-8)Neu5Ac(a2-3)Gal(b1-4)Glc
Procedure, shortened: as §1

[38] = biological target: Neu5Ac9Ac(a2-6)Gal(b1-4)GlcNAc
Procedure, shortened: as §1

[39] = biological target: Neu5Gc(a2-3)Gal(b1-4)Glc
Procedure, shortened: as §1

B1: Spy0252 (Streptococcus pyogenes), Q9A1I9_STRP1 (protein)
chain: MNMKKLASLAMLGASVLGLAACGGKSQKEAGASKSDTAKTEITWWAFPVFTQEKAEDGVGTYEKKLIAAFEKANPEIKVKLETIDFTSGPEKITTAIEAGTAPDVLFDAPGRIIQYGKNGKLADLNDLFTEEFTKDVNNDKLIQASKAGDTAYMYPISSAPFYMALNKKMLKDAGVLDLVKEGWTTDDFEKVLKALKDKGYNPGSFFANGQGGDQGPRAFFANLYSSHITDDKVTKYTTDDANSIKAMTKISNWIKDGLMMNGSQYDGSADIQNFANGQTSFTILWAPAQPGIQAKLLEASKVDYLEIPFPSDDGKPELEYLVNGFAVFNNKDEQKVAASKTFIQFIADDKEWGPKNVVRTGAFPVRTSYGDLYKDKRMEKIAEWTKFYSPYYNTIDGFAEMRTLWFPMVQAVSNGDEKPEDALKAFTEKANKTIKKTQ
[1]
  glycan array binding signal (z-score): -0.143
[2]
  glycan array binding signal (z-score): -0.255
[3]
  glycan array binding signal (z-score): -0.236
[4]
  glycan array binding signal (z-score): -0.263
[5]
  glycan array binding signal (z-score): -0.267
[6]
  glycan array binding signal (z-score): -0.203
[7]
  glycan array binding signal (z-score): -0.267
[8]
  glycan array binding signal (z-score): -0.259
[9]
  glycan array binding signal (z-score): -0.249
[10]
  glycan array binding signal (z-score): -0.268
[11]
  glycan array binding signal (z-score): -0.212
[12]
  glycan array binding signal (z-score): 5.38
[13]
  glycan array binding signal (z-score): 0.228
[14]
  glycan array binding signal (z-score): -0.259
[15]
  glycan array binding signal (z-score): 0.218
[16]
  glycan array binding signal (z-score): -0.248
[17]
  glycan array binding signal (z-score): -0.258
[18]
  glycan array binding signal (z-score): -0.267
[19]
  glycan array binding signal (z-score): -0.273
[20]
  glycan array binding signal (z-score): -0.271
[21]
  glycan array binding signal (z-score): -0.283
[22]
  glycan array binding signal (z-score): -0.256
[23]
  glycan array binding signal (z-score): -0.195
[24]
  glycan array binding signal (z-score): -0.279
[25]
  glycan array binding signal (z-score): -0.223
[26]
  glycan array binding signal (z-score): -0.085
[27]
  glycan array binding signal (z-score): 5.54
[28]
  glycan array binding signal (z-score): -0.259
[29]
  glycan array binding signal (z-score): 6.21
[30]
  glycan array binding signal (z-score): -0.268
[31]
  glycan array binding signal (z-score): -0.157
[32]
  glycan array binding signal (z-score): -0.278
[33]
  glycan array binding signal (z-score): -0.266
[34]
  glycan array binding signal (z-score): -0.277
[35]
  glycan array binding signal (z-score): -0.26
[36]
  glycan array binding signal (z-score): 7.23
[37]
  glycan array binding signal (z-score): 7.09
[38]
  glycan array binding signal (z-score): -0.248
[39]
  glycan array binding signal (z-score): 5.2
